# Most compounds without a hit are left out; they make up all but 3.8% or so of the library.
# tim10-1 inh: inhibits growth of tim10-1 mutant yeast. S. cerevisiae tim10-1 ts strain growth, BacTiter-Glo, 24 h. inhibition, % at 20 µM. hit rate 2.2% among 330,000. AID 463190;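 active = inhibition of at least 40%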;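 note: mutant grown at 25 °C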
# tim23-1 inh: growth inhibitors of tim23-1 mutant yeast. S. cerevisiae tim23-1 growth, BacTiter-Glo luminescence, 24 h. inhibition, % at 20 µM. hit rate 1.3% among 330,000;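 active = growth inhibition of the mutant yeast at or above 50%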;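 note: temperature-sensitive mutant grown at 25 °C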
# Beta2AR agonist: agonists of human beta-2 adrenergic receptor inducing internalization; P07550; Am2.2-beta2AR cells, FAP receptor internalization, flow cytometry; response, % (no concentration beside the values); hit rate 0.43% among 340,000;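 active = response above a set limit, near 3 SD of response in nonfluorescent compounds, cut at about 42% in these data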
# Target sequence (P07550 whole entry, looked up): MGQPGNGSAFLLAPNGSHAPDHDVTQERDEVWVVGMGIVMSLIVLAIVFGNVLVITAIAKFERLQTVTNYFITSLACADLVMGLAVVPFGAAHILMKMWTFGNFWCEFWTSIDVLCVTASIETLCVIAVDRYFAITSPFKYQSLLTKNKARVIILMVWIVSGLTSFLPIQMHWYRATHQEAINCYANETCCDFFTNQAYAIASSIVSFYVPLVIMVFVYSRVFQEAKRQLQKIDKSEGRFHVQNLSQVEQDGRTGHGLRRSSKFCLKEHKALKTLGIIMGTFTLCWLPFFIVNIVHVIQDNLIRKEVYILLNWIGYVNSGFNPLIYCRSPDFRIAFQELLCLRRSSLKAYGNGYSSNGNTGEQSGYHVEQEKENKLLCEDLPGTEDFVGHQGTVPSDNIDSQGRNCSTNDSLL
# TIM10 inh: growth inhibitors of TIM10 yeast strain | S. cerevisiae TIM10 strain growth, BacTiter-Glo luminescence, 24 h | inhibition, % at 10 µM | hit rate 1.4% among 330,000 | AID 463195;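 active = inhibition of 40% or more at the single tested concentration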;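 note: wild-type TIM10 isogenic control strain grown at permissive 25 °C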
# PfHsp90 set2: inhibits growth of yeast expressing Plasmodium falciparum Hsp90; S. cerevisiae expressing PfHsp90, BacTiter-Glo ATP, 48 h; yeast lacking PDR1 and PDR3 efflux regulators; inhibition, % at 9.4 µM; hit rate 0.32% among 310,000;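 active = every replicate shows inhibition above about 80%, whatever the replicate mean, limit read from the data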
# tim10-1 conf: confirmation of tim10-1 mutant yeast growth inhibitors; shares compounds with tim10-1 inh; S. cerevisiae tim10-1 ts strain growth, BacTiter-Glo, 24 h; inhibition, % at 20 µM; hit rate 56% among 7,400; AID 463213;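 active = inhibition of yeast growth at or above a set limit in either of two repeat tests at 20 µM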;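 note: tim10-1 mutant grown at permissive 25 °C to find synthetic lethal compounds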
# TIM10 conf: TIM10 yeast growth inhibition, confirmed; shares compounds with TIM10 inh; AID 463215; hit rate 63% among 4,600; S. cerevisiae tim10 strain growth, BacTiter-Glo luminescence, 24 h; inhibition, % at 10 µM;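 active = inhibition of yeast growth at or above a set limit in either of two replicates at 10 µM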; note: this counterscreen used the strain with wild-type TIM10
# tim23-1 conf: tim23-1 yeast growth inhibition, confirmed; AID 463218; shares compounds with tim23-1 inh; hit rate 83% among 4,400; S. cerevisiae tim23-1 growth, BacTiter-Glo luminescence, 24 h; inhibition, % at 20 µM;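 active = inhibition above about 39% in either of two replicate wells at 20 µM, limit read from the data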;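 note: temperature-sensitive tim23-1 mutant grown at 25 °C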
# Numbers stand for hits; i = inactive; nt = not tested or not shown.
SMILES,tim10-1 inh,tim23-1 inh,Beta2AR agonist,TIM10 inh,PfHsp90 set2,tim10-1 conf,tim23-1 conf,others
Oc1c(I)cc(I)c2cccnc12,71,69,i,53,109,65,56,TIM10 conf=76
Cc1nc2c(Br)cc(Br)cc2cc1O,70.6,76.4,56.8,49.5,i,61.0,82.8,TIM10 conf=45.0
CC(NC(=O)c1ccc(NC(=O)CC2SC(N3CCCC3)=NC2=O)cc1)c1ccc(F)cc1 (stereo unspecified),i,i,i,i,i,nt,nt,
Cc1c(Cc2ccccc2)c(=O)oc2c(C)c(OCC(=O)N[C@@H](Cc3ccccc3)C(=O)O)ccc12,i,i,i,i,i,nt,nt,
Cc1ccnc2ccc(-c3nc4ccccc4o3)cc12,i,i,i,i,i,nt,nt,
Cc1sc(NC(=O)c2ccco2)c(C(Nc2ccccn2)c2ccccc2)c1C (stereo unspecified),i,i,i,i,i,i,nt,
Cn1cccc1C(=O)OCc1cc(-c2ccco2)on1,i,i,i,i,i,nt,nt,
Cc1nc2ccccc2n1C(=O)c1ccc(Cl)cc1[N+](=O)[O-],48,50,i,i,i,33,39,
O=C(/C=C\c1ccccc1OC(=O)c1ccccc1F)c1cc2ccccc2o1,54.7,58.7,i,48.5,i,34.5,49.9,TIM10 conf=i
CC(=O)NNc1nc(-c2ccccc2)c2cc(Br)ccc2n1,i,i,i,i,nt,nt,nt,
Cc1nn(C)c(C(=O)Sc2cccc(Cl)c2)c1[N+](=O)[O-],46.5,61.3,i,i,i,65.1,83.8,
Cc1cc(NC(=O)Cc2ccccc2[N+](=O)[O-])no1,i,i,i,i,i,nt,nt,
O=C(COC(=O)c1ccc2c(c1[N+](=O)[O-])C(=O)c1ccccc1C2=O)NC1CC1,79.7,75.9,i,60.1,i,63.8,73.2,TIM10 conf=45.7
Clc1ccc(N=c2ssnc2Cl)cc1,54,63,i,i,104,66,88,
Cc1ccccc1N1CCN(C2CCCN(C(=O)c3cn4cccc(C)c4n3)C2)CC1 (stereo unspecified),i,i,i,i,i,nt,nt,
COc1ccc(NCc2ccc(OC)c(OC)c2)cc1,i,i,nt,i,nt,nt,nt,
O=C(O)c1cnc(-c2ccccc2)nc1Sc1ccc(Cl)cc1Cl,53,51,i,i,nt,i,i,
CC(=O)N/C(=C\c1ccccc1)C(=O)OCC(=O)N(CC(C)C)c1c(N)n(Cc2ccccc2)c(=O)[nH]c1=O,i,i,i,i,i,nt,nt,
Clc1ccc(-c2n[nH]c3c2CCC3)cc1Cl,56,59,i,49,i,49,i,TIM10 conf=57
O=C1C=C(O)c2c(O)cc(O)c(O)c2C1=O,i,i,i,i,i,nt,nt,
CC1CCN(C(=O)c2ccc([N+](=O)[O-])o2)CC1,41.2,55.5,i,i,i,40.2,57.7,
O=C(CCSc1ccccc1Cl)Nc1cccc([N+](=O)[O-])c1,55.7,53.7,i,51.7,i,50.2,62.2,TIM10 conf=i
N/C(Cc1cccs1)=N\OC(=O)COc1ccc(Br)cc1Cl,58,68,i,i,i,59,87,
Cc1cc(C(=O)NNC(=O)[C@H](C)NC(=O)c2ccc(Br)cc2)c(C)o1,i,i,i,i,i,nt,nt,
CC(C)[C@H](NC(=O)c1ccco1)C(=O)OCC(=O)c1ccc(Br)s1,i,i,i,i,nt,nt,nt,
SMILES,tim10-1 inh,tim23-1 inh,Beta2AR agonist,TIM10 inh,PfHsp90 set2,tim10-1 conf,tim23-1 conf,others
COCCn1c(C)nnc1SCC(=O)NNC(=O)c1ccc(Cl)cc1,i,i,i,i,i,nt,nt,
O=[N+]([O-])c1cc2c(c(CSc3ncccn3)c1)OCOC2,i,i,i,i,i,nt,nt,
COc1ccc(C(=O)/C=C/c2ccc(N(C)C)cc2)c(OC)c1,i,i,i,i,i,nt,nt,
COCCNc1nnnc2c1sc1nc(N3CCOCC3)c3c(c12)CC(C)(C)OC3,i,i,i,i,i,nt,nt,
N/C(Cc1ccc(Cl)c(Cl)c1)=N\OC(=O)c1cccs1,56.0,61.6,i,86.0,104.2,i,42.4,TIM10 conf=84.3
Cc1cc(C)nc(S/C=C/C(=O)c2ccccc2F)n1,43.4,63.8,i,53.4,i,i,63.2,TIM10 conf=53.2

# From PubChem
